# PubChem BioAssay AID1645860 (Buhrlage Lab, Dana-Farber Cancer Institute and Novartis …, 2021)
# Screen size: about 47,000 compounds; about 2,500 (5.3%) were called active. The list comes from a sample in which actives are over-represented; it also holds similar structures and randomly drawn compounds. Unmarked numbers belong to inactive results. No stated cut-off is given here; in the data, active means inhibition above about 30%; inactive means the rest.
# Biological target: Ubiquitin carboxyl-terminal hydrolase 30 (Homo sapiens) (UniProt Q70CQ3)
# Sequence (Q70CQ3 whole entry, looked up): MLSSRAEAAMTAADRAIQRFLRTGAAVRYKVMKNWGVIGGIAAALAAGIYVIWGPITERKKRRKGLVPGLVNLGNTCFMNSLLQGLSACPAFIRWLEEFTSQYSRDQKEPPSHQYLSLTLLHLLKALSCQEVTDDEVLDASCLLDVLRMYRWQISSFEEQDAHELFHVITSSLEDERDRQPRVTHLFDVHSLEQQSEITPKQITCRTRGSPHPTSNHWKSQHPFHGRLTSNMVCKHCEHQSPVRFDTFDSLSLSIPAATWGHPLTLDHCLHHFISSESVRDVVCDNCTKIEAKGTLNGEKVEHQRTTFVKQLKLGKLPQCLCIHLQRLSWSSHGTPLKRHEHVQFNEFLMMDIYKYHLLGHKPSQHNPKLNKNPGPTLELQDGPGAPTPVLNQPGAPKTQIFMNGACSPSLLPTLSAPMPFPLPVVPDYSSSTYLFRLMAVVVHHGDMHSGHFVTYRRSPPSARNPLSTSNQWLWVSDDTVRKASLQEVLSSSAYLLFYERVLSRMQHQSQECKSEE
# Assay: inhibitors of human USP30 deubiquitinase (AID 1645860)
# Settings: purified USP30, Ub-rhodamine cleavage fluorescence; at 25 µM; stronger effect = higher value
row,Structure (SMILES),inhibition
1,CC(C)Cc1nc2sc3c(NCc4ccco4)ncnc3c2c2c1CCC2,-21.1%
2,Cc1nnc(NCc2ccc(Cl)cc2)[nH]c1=O,26%
3,Cc1cc(NC2CCCCC2)n2ncc(-c3ccccc3Cl)c2n1,-16.5%
4,O=C(c1ccccc1)N1CCC(c2nc3c(nnn3Cc3c(Cl)cccc3Cl)c(=O)[nH]2)CC1,-14.3%
5,Cc1ccc(CNC(=O)c2cnn3c4c(cnc23)C(=O)CCC4)cc1,-12.6%
6,O=C(NCCc1ccccc1)c1ccc2c(=O)n(Cc3ccco3)c(=O)n(Cc3cccc([N+](=O)[O-])c3)c2c1,66.4% (active)
7,CC(=O)Nc1cccc(NC(=O)CSc2cn(CC(=O)N3CCC(C)CC3)c3ccccc23)c1,-1.08%
8,Cc1cc(C2CN(C(=O)c3cn4c(C)cccc4n3)CCO2)nc(C)n1 (configuration not stated),2.35%
9,O=c1c2cnc(N3CCCC3)nc2ccn1-c1ccccc1,31% (active)
10,C/C(=C(\NC(=O)c1ccccc1)C(=O)NCc1ccccc1)c1ccc(C)cc1,-4.27%
11,O=C(O)/C(=C\c1ccc(Br)cc1)NC(=O)c1ccco1,-0.242%
12,CC(C)(C)c1ccc(Oc2ccc(NC(=O)c3ccc4c(c3)CCO4)cn2)cc1,34.9% (active)
13,Cc1c(Cl)cccc1NC(=O)C[n+]1cc(-c2ccc(Cl)cc2)n2c1CCC2,27.5%
14,CCN1CCN(C(=O)c2cnn(-c3cc(-c4nc(C5CC5)no4)ccn3)c2C)CC1,1.81%
15,CCCN1CCN(Cc2nc(-c3ccc(N4CCCCCC4)nc3)no2)CC1,-26.8%
16,O=C(NCc1ccccn1)C1CCCN(c2ccc(-c3ccccc3)nn2)C1 (configuration not stated),23.1%
17,CC(C)(C)c1ccc(-c2nnc3n2-c2ccccc2SC3)cc1,56.7% (active)
18,CCNC(=O)c1ccc2c(c1)nc1n2CCN(CC2CCCO2)C1 (configuration not stated),-93.9%
19,COc1ccc2c(Sc3ccccc3)c(C(=O)NCc3ccc4c(c3)OCO4)[nH]c2c1,7.37%
20,COc1ccc(C2CC(=O)c3cnc(NC(=O)c4cc(OC)c(OC)c(OC)c4)nc3C2)c(OC)c1 (configuration not stated),24.2%
21,O=C(Nc1cc(-c2ccccc2)nn1C1CCS(=O)(=O)C1)c1ccccc1F (configuration not stated),-4.62%
22,Cc1cccc(NC(=O)Nc2ccc3c(c2)N(S(=O)(=O)c2ccccc2)CC3)c1C,30.5% (active)
23,CCn1c2ccccc2n2c(S(=O)(=O)Cc3ccccc3)nnc12,5.02%

row,Structure (SMILES),inhibition
1,COCCSc1ccc(-c2cccnc2)nn1,1.49%
2,CCOCCCNc1ncnc2c1sc1nc(N3CCOCC3)c3c(c12)CC(C)(C)OC3,-0.00409%
3,CCN1CCN(S(=O)(=O)c2ccc3c(c2)CC(C)N3C(=O)C2CC2)CC1 (configuration not stated),2.83%
4,CC(O)CNc1ncnc2c1oc1nc(C(C)C)c3c(c12)CCC3 (configuration not stated),38.1% (active)
5,O=C(Nc1ccc(Cl)cc1)C1C2C=CC3(O2)C1C(=O)N(CCc1ccccc1Cl)C3C(=O)NC1CCCCC1 (configuration not stated),29.8%
6,CC(=O)CCCSc1ncnc2c1sc1nc(N3CCOCC3)c3c(c12)CC(C)(C)OC3,36.7% (active)
7,Cc1ccc(C)c(N2C(=O)CN(S(C)(=O)=O)CC2(C)C(=O)NCc2ccccc2)c1 (configuration not stated),-0.764%
8,COc1cc(C)c(CN2CCC(c3cc(=O)[nH]c(C)n3)C2)cc1C (configuration not stated),8.61%
9,O=C(NCCc1ccccc1)c1ccc2c(=O)nc3c(-c4ccccc4F)n[nH]n3c2c1,-10.3%
10,COc1cccc(C(=O)NCc2ccc(-c3nc4cnccc4o3)cc2)c1,30.7% (active)
11,COCCn1cnc2c(-c3ccccc3)cn(CC(=O)NCc3ccccc3)c2c1=O,-28.3%
12,NC(=Nc1cccnc1)c1ccc2ccccc2n1,4.02%
13,CC(OC(=O)c1cn(-c2ccccc2)nc1-c1cccnc1)C(=O)Nc1cccc(S(=O)(=O)N(C)C)c1 (configuration not stated),55.1% (active)
14,CN1CCN(C(=O)C2=NOC3(CCCNC3)C2)C(c2ccccc2)C1 (configuration not stated),-3.49%
15,COc1ccc(CNC(=O)c2ccccc2-c2ncc(-c3ccccc3)o2)cc1,-5.92%
16,CC(C)Cc1cc(C(=O)N2CCN(C)CC(C(N)=O)C2)on1 (configuration not stated),16.9%
17,N#Cc1ccc(C(=O)Nc2cccc(-c3noc(C4CC4)n3)c2)c(F)c1,13.2%
18,O=C(Nc1cccc(S(=O)(=O)N2CCCCCC2)c1)c1ccc(N2CCOCC2)c([N+](=O)[O-])c1,47.3% (active)
19,O=C(CCCOc1ccc(F)cc1F)N1CCC(c2[nH]nc3nccnc23)CC1,-12.7%
20,Cc1c(C(=O)O)[nH]c2ccccc12,-68.1%
21,O=C(CSc1ncnc2c1nnn2-c1ccc(F)cc1)N1CCc2ccccc21,3.49%
22,CC(=O)CCC(=O)Nc1ccc(-c2nnc3n2CCCCC3)cc1,-1.55%
23,Cc1c(Cl)cccc1NC(=O)CCn1cnc2ccccc2c1=O,74% (active)

row,Structure (SMILES),inhibition
1,Cc1ccc(C(=O)N2CCC3(CC2)CCN(c2cnn(C)c2)C3=O)cc1,17.1%
2,Clc1ccc(C[n+]2cc(-c3ccc(Cl)cc3)n3c2CCC3)cc1,34.1% (active)
3,C=C1CCC2[C@](C)(CCC[C@]2(C)C(=O)OC)[C@H]1CCc1ccoc1/C=C/C(=O)O (some centres not stated),61.8% (active)
4,CCc1nc(SCC(=O)Nc2cccc3ccccc23)c2oc3ccccc3c2n1,47.2% (active)
5,O=C(Nc1ccccc1F)Nc1nnc2cccc(Cl)n12,-21.8%
6,C=C1C(=O)O[C@H]2C=C(C)C=C[C@@]3(C)CC[C@@]1(O)[C@H]23,7.94%
7,COc1ccc(CN[C@H]2[C@H](O)[C@H](O)C[C@@H]2c2ccccc2)cn1,-17.6%
8,CCN(C(=O)c1nc(-c2cccc(F)c2)n2c1CCCCC2)c1ccccc1,-10.9%
9,Cc1ccccc1CC(=O)Nc1ccc(-n2ccnc2C)nc1,-47.4%
10,O=C(CN(Cc1ccccc1Cl)S(=O)(=O)c1ccccc1F)NC(c1ccccc1)c1ccccc1,33.4% (active)
11,Cc1cc2n(n1)CCCN2C(=O)CCC(=O)Nc1ccc(F)cc1F,-24.2%
12,Cn1c(CCN2CCOCC2)nc2cc(NC(=O)c3ccco3)ccc21,-0.464%
13,Cc1cc(=O)c2c(O)cccc2o1,-221%
14,COc1ccc(C(CNC(=O)c2oc3ccccc3c2C)N2CCOCC2)cc1 (configuration not stated),0.732%
15,Cc1ccccc1CNC(=O)N1CCC2(CC1)NC(=O)[C@H]1CN(c3ncccn3)C[C@H]12,25.7%
16,CCCCS(=O)(=O)N1C[C@H]2CC[C@@]3(N=C(C)N(CC4CC4)C3=O)[C@H]2C1,12.5%
17,O=C(c1ccc(N2CCCC2)nn1)N1CCN(c2ccccn2)CC1,3.65%
18,COc1cccc(Nc2nc(N3CCCCC3)nc3c2cnn3C)c1,-24.2%
19,COc1ccc(CC(=O)Nc2ccc3c(c2)CN(C(=O)c2ccco2)CC3)cc1,19.1%
20,Cc1ccc(CNC(=O)c2cc(=O)nc3sc(N4CCCC(C)C4)nn23)cc1 (configuration not stated),30.1% (active)
21,CC1(C)Cc2nc(-c3ccccc3)nc(SCC(=O)Nc3cccc4ccccc34)c2CO1,-6.78%
22,O=S(=O)(Nc1ccccc1Cc1ccccc1)c1ccccc1F,16.2%
23,COc1cc(C(=O)Nc2ccc(-c3nc4cnccc4o3)cc2)cc(OC)c1OC,14.2%

row,Structure (SMILES),inhibition
1,O=C(COC(=O)c1ccc(F)c(S(=O)(=O)N2CCOCC2)c1)NCc1ccc2c(c1)OCO2,-3.24%
2,OCc1ccccc1-c1cnc2sc(NCCc3ccccn3)nn12,16.3%
3,O=C(Cn1cc(S(=O)(=O)Cc2ccccc2Cl)c2ccccc21)N1CCCCCC1,-0.265%
4,CNC(=O)c1cc(-c2ccccc2)c(N2CCOCC2)s1,-0.0877%
5,CSc1ncccc1C(=O)Nc1ccnn1C(C)c1ccncc1 (configuration not stated),-23%
6,C[C@]12C(=O)N(c3cccc(C(=O)NCCN4CCOCC4)c3)C(=O)N1CCc1c2[nH]c2ccccc12,12.9%
7,COc1cccc(NC(=O)Nc2nccn(-c3ccccc3)c2=O)c1,39.1% (active)
8,Cc1cccc(NC(=O)c2cccn2Cc2noc(C3CC3)n2)n1,-19.2%
9,COc1ccc(NC(=O)C(C)c2c(C)n[nH]c2C)cc1 (configuration not stated),23.5%
10,CCc1nnc(NC(=O)c2cc(-c3ccc(C)c(C)c3O)n[nH]2)s1,17.9%
11,O=C(NCc1ccc2c(c1)OCO2)c1nc(-c2cccnc2)no1,2.73%
12,COc1ccc(CCNC(=O)CSc2cn(CCNC(=O)c3ccccc3C)c3ccccc23)cc1OC,36.5% (active)
13,O=C([C@H]1CCCO1)N1C[C@H](OCc2cccnc2)[C@H]2COC[C@H]21,2.01%
14,COc1cccc(NC(=O)N2CC[C@H]3N(C)CC[C@@]3(C(=O)N3CCCC3)CC2)c1,-23.3%
15,COCCn1cnc2c(-c3ccccc3)cn(CC(=O)NCc3ccc(F)cc3)c2c1=O,-1.66%
16,Cc1ccc(CS(=O)(=O)N2CCC(C(=O)N3CCC(C)CC3)CC2)cc1,9.43%
17,COc1ccc(-c2nc(N(Cc3ccccc3)C(=O)CN3CCOCC3)sc2C)cc1,-14.4%
18,CCc1nc(SCC(=O)Nc2cc(Cl)ccc2Cl)c2oc3ccccc3c2n1,20%
19,COc1ccc(NC(=O)CSc2cn(Cc3ccccc3C)c3ccccc23)c(OC)c1,8.78%
20,O=C(Nc1cc(C(F)(F)F)ccc1-n1cnc2ccccc21)c1ccc(S(=O)(=O)N2CCCCC2)cc1,32.6% (active)
21,COc1ccccc1NC(=O)N1CCN(Cc2nc3ccccc3o2)CC1,7.46%
22,O=C(C1CCCCC1)N1CCC(c2nc3c(nnn3Cc3cccc(F)c3)c(=O)[nH]2)CC1,19.3%
23,COc1cccc(CNC(=O)c2ccc(-c3cncnc3)nc2)c1,17.3%
